Measurements reported in PubChem BioAssay AID1159580 (chemical genetic matrix, 2015).
“And” between values parts separate entries of the source, which are not always exact repeats. Identical values can stand only once. Among all 5,500 compounds or so, about 2,000 (36%) were called active. Inconclusive results (about 18%) are left out. Cut-off read from the data, not from the text of the source: active = normalized growth mostly below about 0.91 (no sharp cut-off); inconclusive = no clear call, values can overlap the other calls; inactive = mostly above about 0.92. The list shows a part of the results.

Test: chemical genetic growth profiling, strain panel (AID 1159580);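 note: tested at 20 µM; growth read once vehicle control cultures reached saturation at 30 °C; 1 = growth at the plate median or of vehicle wells; lower values mean less growth of the strain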
Details: S. cerevisiae deletion strains, growth OD

Measured: normalized growth

CC(=O)OCC(CCn1cnc2cnc(N)nc21)COC(C)=O
inactive: locus YAL013W, strain DEP1, stronger effect = lower value 0.988 | locus YAL021C, strain ccr4, stronger effect = lower value 1.01 | locus YAL026C, strain drs2, stronger effect = lower value 1 | locus YAL030W, strain snc1, stronger effect = lower value 0.982 | locus YBL061C, strain skt5, stronger effect = lower value 0.989 | locus YBR009C, strain hhf1, stronger effect = lower value 1 | locus YBR021W, strain FUR4, stronger effect = lower value 1.01 | locus YBR023C, strain chs3, stronger effect = lower value 0.998 | locus YBR171W, strain sec66, stronger effect = lower value 0.982 | locus YBR229C, strain ROT2, stronger effect = lower value 0.989 | locus YBR231C, strain swc5, stronger effect = lower value 0.971 | locus YBR279W, strain paf1, stronger effect = lower value 0.986 | locus YCL011C, strain gbp2, stronger effect = lower value 0.994 | locus YCL016C, strain dcc1, stronger effect = lower value 0.998 | locus YCL029C, strain bik1, stronger effect = lower value 0.965 | locus YCL061C, strain MRC1, stronger effect = lower value 0.991 | locus YCL069W, strain vba3, stronger effect = lower value 0.988 | locus YCR088W, strain abp1, stronger effect = lower value 0.988 | locus YDL005C, strain med2, stronger effect = lower value 0.991 | locus YDL035C, strain GPR1, stronger effect = lower value 0.994 | locus YDL040C, strain nat1, stronger effect = lower value 0.993 | locus YDL074C, strain BRE1, stronger effect = lower value 1.01 | locus YDL101C, strain DUN1, stronger effect = lower value 0.985 | locus YDL134C, strain PPH21, stronger effect = lower value 0.997 | locus YDL185W, strain tfp1, stronger effect = lower value 0.967 | locus YDL192W, strain arf1, stronger effect = lower value 0.971 | locus YDR001C, strain nth1, stronger effect = lower value 0.988 | locus YDR069C, strain doa4, stronger effect = lower value 0.972 | locus YDR101C, strain arx1, stronger effect = lower value 0.983 | locus YDR137W, strain rgp1, stronger effect = lower value 1.01 | locus YDR150W, strain NUM1, stronger effect = lower value 0.993 | locus YDR159W, strain sac3, stronger effect = lower value 1.01 | locus YDR162C, strain NBP2, stronger effect = lower value 0.996 | locus YDR195W, strain ref2 0.941 | locus YDR297W, strain sur2, stronger effect = lower value 0.987 | locus YDR318W, strain mcm21, stronger effect = lower value 0.979 | locus YDR334W, strain swr1, stronger effect = lower value 1 | locus YDR335W, strain msn5, stronger effect = lower value 0.99 | locus YDR388W, stronger effect = lower value 0.969 | locus YDR392W, strain spt3, stronger effect = lower value 0.995 | locus YDR502C, strain sam2, stronger effect = lower value 0.993 | locus YEL003W, strain gim4, stronger effect = lower value 0.984 | locus YEL037C, strain rad23, stronger effect = lower value 1 | locus YEL061C, strain CIN8 (second series), stronger effect = lower value 0.988 | locus YEL061C, strain CIN8, stronger effect = lower value 0.992 | locus YER015W, strain faa2, stronger effect = lower value 1 | locus YER016W, strain bim1, stronger effect = lower value 0.987 | locus YER110C, stronger effect = lower value 0.974 | locus YER111C, strain swi4, stronger effect = lower value 0.972 | locus YER155C, strain BEM2 (second series), stronger effect = lower value 0.959 | locus YER155C, strain BEM2, stronger effect = lower value 0.993 | locus YER167W, strain BCK2, stronger effect = lower value 0.989 | locus YFR010W, strain ubp6, stronger effect = lower value 0.98 | locus YGL078C, strain dbp3, stronger effect = lower value 0.967 | locus YGL086W, strain mad1, stronger effect = lower value 0.984 | locus YGL167C, strain pmr1, stronger effect = lower value 0.987 | locus YGL173C, strain kem1, stronger effect = lower value 1 | locus YGL227W, strain vid30, stronger effect = lower value 0.979 | locus YGL240W, strain doc1, stronger effect = lower value 0.966 | locus YGL248W, strain PDE1, stronger effect = lower value 0.987 | locus YGL253W, strain hxk2, stronger effect = lower value 0.996 | locus YGR078C, strain PAC10, stronger effect = lower value 1.01 | locus YGR135W, strain pre9, stronger effect = lower value 0.974 | locus YGR229C, strain SMI1, stronger effect = lower value 1.01 | locus YGR252W, strain gcn5, stronger effect = lower value 1.08 | locus YHR013C, strain ard1, stronger effect = lower value 1 | locus YHR027C, strain rpn1, stronger effect = lower value 0.989 | locus YHR030C, strain SLT2, stronger effect = lower value 0.984 and 0.946 | locus YHR079C, strain IRE1 (second series), stronger effect = lower value 0.961 | locus YHR079C, strain IRE1, stronger effect = lower value 0.957 | locus YHR094C, strain hxt1, stronger effect = lower value 0.973 | locus YHR129C, strain ARP1, stronger effect = lower value 0.991 | locus YHR142W, strain chs7, stronger effect = lower value 1 | locus YHR200W, strain rpn10, stronger effect = lower value 0.973 | locus YIL066C, strain RNR3, stronger effect = lower value 0.994 | locus YIL073C, strain SPO22, stronger effect = lower value 0.952 | locus YIL125W, strain kgd1, stronger effect = lower value 0.97 | locus YIR030C, strain dcg1, stronger effect = lower value 0.976 | locus YJL092W, strain hpr5, stronger effect = lower value 0.982 | locus YJL095W, strain BCK1 (second series), stronger effect = lower value 0.987 | locus YJL095W, strain BCK1, stronger effect = lower value 0.99 and 0.992 | locus YJL115W, strain asf1, stronger effect = lower value 0.979 | locus YJL129C, strain trk1, stronger effect = lower value 0.973 | locus YJL134W, strain LCB3, stronger effect = lower value 0.985 | locus YJL154C, strain vps35, stronger effect = lower value 0.997 | locus YJL164C, strain tpk1, stronger effect = lower value 1.01 | locus YJL166W, strain qcr8, stronger effect = lower value 0.984 | locus YJL168C, strain set2, stronger effect = lower value 0.974 | locus YJL187C, strain SWE1 (second series), stronger effect = lower value 0.984 | locus YJR043C, strain POL32, stronger effect = lower value 0.976 | locus YJR066W, strain TOR1, stronger effect = lower value 0.934
